CYP2C19 inhib: blocks human cytochrome P450 2C19. 96,000 tested, 21% active. inhibition, % at 5 µM. P33261. CYP2C19 Supersomes, luciferin-H EGE luminescence, 30 min;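 active = CYP2C19 inhibition above a set limit at 5 µM in the primary screen, cut at about 50% in these data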;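 also: plate controls were negative control wells for no effect and 2.5 mM tranylcypromine positive control for full effect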
CYP2C9 act: activators of human CYP2C9. P11712. recombinant CYP2C9, luciferin-H conversion, luminescence; stronger effect = higher value; factor 1 = untreated enzyme, 0 = blocked. activation factor at 5 µM. 96,000 tested, 1.4% active. AID 1024;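 active = activation factor of 2 or more for CYP2C9 at a 5 µM dose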;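 also: 0 = sulfaphenazole-blocked wells and 1 = vehicle-only wells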
Target sequence (P11712 whole entry, looked up): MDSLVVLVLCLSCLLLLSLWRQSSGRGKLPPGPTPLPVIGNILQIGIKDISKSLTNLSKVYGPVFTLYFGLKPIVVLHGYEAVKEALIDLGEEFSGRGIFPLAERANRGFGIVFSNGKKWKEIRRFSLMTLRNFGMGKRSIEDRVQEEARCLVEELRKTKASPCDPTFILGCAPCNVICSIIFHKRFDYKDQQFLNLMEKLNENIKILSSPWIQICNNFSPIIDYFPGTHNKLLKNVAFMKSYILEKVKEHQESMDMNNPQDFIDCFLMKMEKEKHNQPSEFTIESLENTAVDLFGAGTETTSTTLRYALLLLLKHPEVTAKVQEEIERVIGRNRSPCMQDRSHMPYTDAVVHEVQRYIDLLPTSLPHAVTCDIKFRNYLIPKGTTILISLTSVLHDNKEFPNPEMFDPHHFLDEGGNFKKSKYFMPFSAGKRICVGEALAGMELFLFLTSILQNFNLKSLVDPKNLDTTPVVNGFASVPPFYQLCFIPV
CYP2C9 inh: inhibitors of human CYP2C9 | CYP2C9 Supersomes, luciferin-H conversion, luminescence | inhibition, % at 5 µM | 96,000 tested, 20% active | AID 777;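 active = blocking of liver enzyme CYP2C9 beyond about 50% at 5 µM, limit read from the data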
Measles CPE: protection of cells from measles virus. Measles virus-infected cells, CPE protection, absorbance. protection (pct of control), % at 4 µM. 140,000 tested, 1.5% active; in the data active = protection mostly above about 24%, no sharp cut-off; inactive = mostly below about 26%
CYP2C19 act: increases human CYP2C19 enzyme activity; activation factor at 5 µM; recombinant CYP2C19, luciferin-H EGE luminescence; stronger effect = higher value; 0 = fully inhibited enzyme, 1 = untreated enzyme; P33261; 96,000 tested, under 10 active;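 active = activation factor of at least 2 at 5 µM in the primary screen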;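 also: 0 = wells with 2.5 mM tranylcypromine and 1 = vehicle-only wells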
Active calls of the source: *; nt = no result given. Most compounds without a hit are left out; they make up all but 22% or so of the library.

SMILES | CYP2C19 inhib | CYP2C9 act | CYP2C9 inh | Measles CPE | CYP2C19 act
CCN1C(=O)[C@H]2[C@H]3[C@H](O)[C@H](O)C/C(=N\O[C@H](C)c4cn([C@H](CO)Cc5ccccc5)nn4)[C@@H]3CC[C@H]2C1=O | nt | nt | nt | 2 | nt
COc1cc(C(=O)COC(=O)CNC(=O)C2CCCCC2)cc(OC)c1OC | 26 | 0.9 | 12 | 9 | 0.7
O=S1(=O)c2ccccc2N=NN1Cc1ccc(Cl)cc1 | 83* | 0.3 | 68* | 4 | 0.2
CCc1cc(-c2n[nH]c(=S)n2Cc2ccccc2)cs1 | 51* | 0.5 | 46 | 11 | 0.5
COc1ccc(C2CC(C(F)(F)F)n3ncc(C(=O)NCc4cccnc4)c3N2)cc1OC (centres undefined) | 20 | 0.5 | 52* | 6 | 0.8
Cc1ccc(C2CC(C(F)(F)F)n3nc(C(=O)NCC4CCCO4)cc3N2)cc1 (centres undefined) | 47 | 0.4 | 58* | 17 | 0.5
C/C(=N/Oc1nc(C)cc(C)n1)c1ccc(F)cc1 | 15 | 1 | 4 | 5 | 0.9
COC(=O)c1c(NC(=O)CSc2nnnn2-c2ccc3c(c2)OCO3)sc(C)c1C | 4 | 0.6 | 44 | 14 | 1
Nc1cc(-c2ccc(Cl)cc2)nn1S(=O)(=O)c1ccccc1 | 64* | 0.2 | 83* | 5 | 0.4
CCOC(=O)c1cccc(S(=O)(=O)N(CCO)Cc2cc3cc(OC)ccc3[nH]c2=O)c1 | 56* | 0.9 | 12 | 6 | 0.4
O=C1c2ccccc2C(=O)N1CC(O)CN1CCOCC1 (centres undefined) | nt | nt | nt | 4 | nt
CCCOC(=O)c1cccc(NC(=O)C(C)(C)C)c1 | 79* | 0.4 | 59* | 7 | 0.2
CN(Cc1ccco1)C(=O)Cn1c(=O)oc2cc(S(=O)(=O)NCc3ccccc3)ccc21 | 98* | 1 | 1 | 15 | 0
O=C(O)C1CC(=O)N(Cc2ccc3c(c2)OCO3)C1 (centres undefined) | -18 | 1.2 | -22 | 7 | 1.2
N#Cc1ccc(CSc2nnc(NC(=O)C3CCCO3)s2)cc1 (centres undefined) | 20 | 0.8 | 19 | 6 | 0.8
CC(C)(C)C(=O)NC1CCN(S(=O)(=O)c2cccc(C(F)(F)F)c2)CC1 | 81* | 1.2 | -19 | 17 | 0.2
Cc1ccc(Nc2nnc(SCC(=O)Nc3cccnc3Cl)s2)cc1C | nt | nt | nt | 8 | nt
CCN(CCCNC(=O)COc1cc(=O)n(C)c2ccccc12)c1cccc(C)c1 | 27 | 0.9 | 11 | 6 | 0.7
CCCc1nc2ccccc2n1CCc1ccccc1 | nt | nt | nt | 13 | nt
COc1ccc(C2CC(=O)c3ccccc3O2)cc1 (centres undefined) | nt | nt | nt | 3 | nt
COCCn1nnnc1C(C(C)C)N1CCN(C(=O)c2ccco2)CC1 (centres undefined) | 4 | 1.1 | -10 | 2 | 1
CCN(C(=O)CSc1ncccc1C(=O)OC(C)C)c1cccc(C)c1 | 53* | 0.6 | 44 | -1 | 0.5
CCCCCCC(c1c(C)n(C)n(-c2ccccc2)c1=O)c1c(C)n(C)n(-c2ccccc2)c1=O | nt | nt | nt | 16 | nt
COC(=O)CSc1nnnn1-c1cccc2ccccc12 | 31 | 3.2* | -221 | 5 | 0.7
Cc1nnc2sc(-c3cccc(NC(=O)c4cccnc4)c3)nn12 | 1 | 1 | 2 | 6 | 1
SMILES | CYP2C19 inhib | CYP2C9 act | CYP2C9 inh | Measles CPE | CYP2C19 act
Cc1cc(Cl)ccc1NC(=O)CSc1nnc(-c2ccncc2)n1Cc1ccco1 | 86* | 0.1 | 90* | 31 | 0.1
CCCc1nc(SCC(N)=O)[nH]c(=O)c1CC | 0 | 1.1 | -5 | 24 | 1
CC1(C)C(N(O)C(=O)Nc2ccccc2)N(c2cccc(Cl)c2)C(=O)N1O (centres undefined) | 12 | 0.3 | 73* | 12 | 0.9
O=C(NC1(C(F)(F)F)NC(=O)N(c2ccc(F)c(Cl)c2)C1=O)c1ccncc1 (centres undefined) | 82* | 0 | 98* | 25 | 0.2
CNC(=O)COC(=O)c1cc(NC(=O)c2ccco2)c(OC)c(OC)c1 | 4 | 0.5 | 54* | 29 | 1
COc1ccc(-c2noc(CN(C(=O)C(C)(C)C)C(C)C)n2)cc1 | 81* | 0.4 | 57* | 12 | 0.2
COC(=O)c1ccc(Oc2ccc(C(C)(C)C)cc2)c([N+](=O)[O-])c1 | 38 | 0.4 | 60* | 25 | 0.6
COc1cc(C2CC(=O)NC(SCC(=O)Nc3ccccc3C)=C2C#N)ccc1O (centres undefined) | 41 | 1.2 | -15 | 4 | 0.6
Cc1ccc(N(CC(=O)Nc2ccccc2C(=O)N2CCOCC2)S(C)(=O)=O)cc1 | nt | nt | nt | 25 | nt
Cc1sc2nc(SCC(=O)NCc3ccco3)n(Cc3ccccc3)c(=O)c2c1C | 3 | 0.4 | 59* | 7 | 1
CCOC(=O)CC(=O)CSc1ncnc2c1oc1ccccc12 | 44 | 0.6 | 39 | 17 | 0.6
Cc1c(NS(=O)(=O)c2ccc3c(c2)CCN3C(=O)C2CC2)c(=O)n(-c2ccccc2)n1C | 12 | 1.1 | -6 | 25 | 0.9
Cc1ccccc1OCCNc1cc(N2CCN(CCO)CC2)ccc1[N+](=O)[O-] | nt | nt | nt | 9 | nt
CC1=C(C(=O)NC(C)c2ccc3c(c2)OCCO3)C2(CCC(C)CC2)OC1=O (centres undefined) | nt | nt | nt | 4 | nt
O=C(OCC#CCSc1nc2ccccc2s1)c1ccco1 | 83* | 0.3 | 72* | 6 | 0.2
CC(=O)Nc1ccc(S(=O)(=O)NCC(=O)OCc2ccccc2)cc1 | nt | nt | nt | 19 | nt
CCOC(=O)CN1CC23C=CC(O2)C(C(=O)Nc2ccc(F)c(C)c2)C3C1=O (centres undefined) | 36 | 1 | 0 | 11 | 0.6
CCN(CC)c1nc(=S)nc(NC(C)(C)C)[nH]1 | -2 | 0.9 | 5 | 7 | 1
CCn1cc(-c2cc(C(F)(F)F)n3nc(C(=O)O)cc3n2)c(C)n1 | -4 | 0.9 | 10 | 10 | 1
CC(C)OC(=O)CCC(=O)Nc1nc2ccccc2s1 | 81* | 0.3 | 66* | 5 | 0.2
Cc1ccc(-c2nc(-c3cccnc3)no2)cc1 | 76* | 1 | -2 | 6 | 0.2
COC(=O)Nc1c(C)nn(Cc2ccccc2C)c1C | 58* | 1 | -3 | 5 | 0.4
CSC1=C(C#N)C(c2cccs2)CC(=O)N1C (centres undefined) | 23 | 1 | -1 | nt | 0.8
O=C(C1CCCCC1)N(Cc1ccccc1)c1ccccn1 | 4 | 1.2 | -16 | 19 | 1
c1ccc(-c2nc3ccccc3nc2N2CCOCC2)cc1 | 52* | 0.8 | 20 | 2 | 0.5
SMILES | CYP2C19 inhib | CYP2C9 act | CYP2C9 inh | Measles CPE | CYP2C19 act
CC1=C(C(=O)NC2CCCC(C)C2C)C2(CCCCC2)OC1=O (centres undefined) | 18 | 0.9 | 10 | 15 | 0.8
Cn1nnnc1SCC(=O)c1cccs1 | 9 | 1 | 4 | 4 | 0.9
COc1ccc(NC(=O)N2CCCC2)cc1OC | 6 | 1.2 | -22 | 6 | 0.9
COC(=O)c1ccc(O)c(Sc2cc(C(=O)OC)ccc2O)c1 | 88* | 0 | 100* | 13 | 0.1
O=C(CNCc1ccc(Cl)cc1)NCc1ccco1 | nt | nt | nt | 4 | nt
CCOC(=O)Nc1nc(-c2ccccc2)c(C(=O)c2ccc(Cl)cc2)s1 | 73* | 0.4 | 64* | 31 | 0.3
Cc1cc(NC(=O)Cn2cnc3sc(C)c(-c4ccccc4)c3c2=O)no1 | nt | nt | nt | 30 | nt
